# Source: PubChem (National Center for Advancing Translational Sciences (NCATS))
# Hits are enriched below; roughly 7.7% of the tested compounds scored in any of these assays.
# FMDV antiviral = antivirals against foot and mouth disease virus | FMDV antiviral cell-based qHTS | actives 1.2% (n = 410,000) | Potency, µM (series often up to 57.9 µM), usual class: inhibitors; calls by dose curve; tested in HEK293T cells; further: read-out not given here; nearly all actives have a fitted effect of over 45% in size
# Sm TGR inh = blocks Schistosoma mansoni thioredoxin glutathione reductase; Q962Y6; actives 3% (n = 360,000); Potency, µM (doses to about 114 µM), usual class: inhibitors; purified TGR, DTNB reduction, TNB absorbance 405 nm; AID 485364; further: nearly all actives have a fitted effect of over 60% in size
#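 Kinetic colorimetric format: TGR-catalysed, NADPH-driven DTNB reduction monitored via TNB absorbance. Enzyme dispensed at 20 nM; compound exposure 15 min at room temperature before reaction start.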
# Giardia FBPA inh = inhibitors of Giardia lamblia fructose-1,6-bisphosphate aldolase. A8B2U2. purified Giardia FBPA. Potency, µM (doses to about 59.6 µM), most hits filed as inhibitors. actives 0.71% (n = 290,000). AID 2451; further: nearly all actives have a fitted effect of over 55% in size
# Target sequence (A8B2U2 whole entry, looked up): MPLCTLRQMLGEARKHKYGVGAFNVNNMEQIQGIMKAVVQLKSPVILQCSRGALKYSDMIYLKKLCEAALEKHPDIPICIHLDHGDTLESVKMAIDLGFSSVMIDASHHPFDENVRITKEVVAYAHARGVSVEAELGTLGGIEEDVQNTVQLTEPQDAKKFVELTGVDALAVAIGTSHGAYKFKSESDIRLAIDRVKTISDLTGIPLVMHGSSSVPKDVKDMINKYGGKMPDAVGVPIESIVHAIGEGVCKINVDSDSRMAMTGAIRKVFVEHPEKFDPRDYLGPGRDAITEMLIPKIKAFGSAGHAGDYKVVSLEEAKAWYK
#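 Giardia FBPA (40 nM reagent) was preincubated 10 min at RT with compound (up to 57.5 uM final), then substrate plus GAPDH/TPI/NAD/arsenate coupling system with diaphorase/resazurin was added; resorufin fluorescence (525/598 nm) was read after 20 min.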
# HCMV antiviral = human cytomegalovirus inhibition; HFF cells, HCMV-luciferase reporter, 72 h; active compounds read low; activity change, negative = inhibition, % at 57.5 µM; actives 4.5% (n = 410,000); in the data active means activity change below about -60%; inconclusive means no clear call, values can overlap the other calls; inactive means above about -39%
#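 Two-dose cell screen: HFF monolayers treated with compounds and infected with luciferase-expressing HCMV at 1 PFU/cell, 72 h at 37C, then lysed for luciferase measurement.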
# RE007 growth inh = less growth of the S. pombe RE007 Vpr strain. actives 0.21% (n = 360,000). S. pombe RE007 Vpr strain, BacTiter-Glo ATP luminescence, 24 h. Potency, µM (top dose mostly 92.2 µM), most hits filed as inhibitors; active means well fitted falling curve with a large enough effect; inconclusive means small, poorly fitted or top-dose-only effect; inactive means no such curve, though single readings can be large or run the other way; further: nearly all actives have a fitted effect of over 50% in size
#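 Fission yeast strain RE007, carrying one chromosomally integrated HIV-1 vpr copy, was seeded at OD 0.01 in PMG+AL medium with 23 nL pinned compound. After 24 h at 30 °C and 99% humidity, viability was read by BacTiter-Glo luminescence.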
# Tb PYK inh = inhibitors of Trypanosoma brucei pyruvate kinase; Q57TT1; TbPYK enzyme, Kinase-Glo Plus ATP luminescence, 45 min; Potency, µM (doses to about 76.8 µM), usual class: inhibitors; actives 0.12% (n = 410,000); further: nearly all actives have a fitted effect of over 50% in size
#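 Assay buffer: 50 mM TEA pH 7.2, 100 mM KCl, 10 mM MgCl2, 0.05% BSA, 0.01% Tween-20. Pyruvate kinase from T. brucei plus substrate met compound, then ADP (130 uM final). Luminescence was read post 45 min RT.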
# A number is an active result; i = inactive; ? = inconclusive; nt = not tested or not shown; [ ] = another dose, or the depositor's remark. Unless noted, the call rests on the fitted dose curve; in most records, active means well fitted curve in the direction sought with a large enough effect; inconclusive means small, poorly fitted or top-dose-only effect, or another doubt; inactive means no such curve, though single readings can be large; an effect the other way counts as inactive or inconclusive.
SMILES,FMDV antiviral,Sm TGR inh,Giardia FBPA inh,HCMV antiviral,RE007 growth inh,Tb PYK inh
O=Cc1ccccc1OCCN1CCCC1=O,i,i,i,-62.6,i,i
CSC1=NC(C)(C)C=C(/C=C/c2ccc(Cl)cc2)N1,20µM,5.01µM,i,-73.6,i,i
Cc1cc(O)c(-c2cc(C(=O)Nc3sc4c(c3C(=O)NCc3ccco3)CCC4)[nH]n2)cc1C,i,i,i,i,i,i
COc1ccc(CNC(=O)c2cc3ccccc3oc2=O)cc1,i,i,i,i,i,i
O=[N+]([O-])c1cc(S(=O)(=O)Nc2ccc(Cl)cc2)ccc1N/N=C/c1ccncc1,i,i,i,-102,i,i
Cc1ccc(CNC(=O)c2c(-c3ccc(Br)cc3)noc2C)o1,i,i,nt,i,nt,i
Cc1cccc(N2CCN(C(=O)Nc3ccc(F)cc3)CC2C)c1 (stereo not given),i,i,nt,i,nt,i
O=[N+]([O-])c1ccc(NN=Cc2ccc(O)cc2)nc1,i,nt,nt,i,i,i
O=C(CSCc1cccc(Cl)c1)Nc1ccccc1-c1ccccc1,i,i,i,-63,i,i
O=CN1CCCN(C(=O)c2cc(NC(=O)c3ccccc3)cc3ncn(C4CCCC4)c23)CC1,i,nt,nt,nt,nt,nt
CC1(C)CC(=O)C(N=Nc2cccc(F)c2C#N)=C(O)C1,i,14.1µM,i,i,i,i
CCOC(=O)c1ccc(N2C(=O)c3n[nH]c(-c4cccs4)c3C2c2ccc(C(C)C)cc2)cc1 (stereo not given),?,i,nt,-106,nt,i
CCOC(=O)CSC1=NC(=O)/C(=C/c2ccc(Br)cc2)S1,25.1µM,3.16µM,i,i,?,i
Cc1c(-c2nsc(NC(=O)c3cccs3)n2)nnn1-c1ccc(Br)cc1,i,i,nt,-92.0,nt,i
CCOc1ccccc1NC(=O)C(=O)NCCc1sc2nc(-c3ccc(OC)cc3)nn2c1C,i,i,nt,i,nt,i
COc1ccc(OC)c(-c2cc(Cl)c3c(c2)CC(CNC(=O)c2coc4c2C(=O)CCC4)O3)c1 (stereo not given),i,nt,nt,nt,nt,nt
NC1=NC(=O)/C(=C/c2ccc(Br)cc2)S1,i,i,i,i,i,i
CCOC(=O)C1=C[C@@H](C(C)(C)C)N(S(=O)(=O)c2ccccc2C)[C@H]1c1ccc(Cl)cc1,?,nt,nt,-76.7,i,i
COc1ccc(NC(=S)NCCc2c[nH]c3ccccc23)cc1,i,i,i,i,i,i
Cc1ccccc1CSCC(=O)Nc1ccccc1-c1ccccc1,i,i,i,i,nt,i
CCC(=O)NC(c1ccc(OC)c(OC)c1)c1cc(Cl)c2cccnc2c1O (stereo not given),i,i,i,-109.9,i,i
C=CCn1c(O)c(N=NC(=S)Nc2ccccc2C)c2cc(S(=O)(=O)N3CCOCC3)ccc21,i,i,i,-74,i,i
CCOc1ccc(CNC(=O)C2CCCN(c3nn4cc(-c5ccc(OC)cc5)nc4s3)C2)cc1 (stereo not given),i,i,nt,i,nt,i[15.4 µM]
Cc1ccc(NCCC(=O)c2ccc(Cl)cc2)cc1,i,6.31µM,?,i,i,i
COc1cccc(NC(=S)Nc2ccc(F)cc2)c1,i,?,i,i,i,i
SMILES,FMDV antiviral,Sm TGR inh,Giardia FBPA inh,HCMV antiviral,RE007 growth inh,Tb PYK inh
CCOC(=O)C1C(=O)C=C(c2ccc(C)cc2)CC1c1ccc([N+](=O)[O-])cc1 (stereo not given),i,i,i,-70.7,nt,i
CSc1ccc(C(=O)C2CCCN(Cc3cccnc3)C2)cc1 (stereo not given),?,i,i,-62,i,i
CC(C)(C)CC(C)(C)c1ccc(O)c(CN2CCN(CCC#N)CC2)c1,?,i,i,i,i,i
COc1ccc2cc(CN(Cc3cccnc3)Cc3nnnn3Cc3ccccc3)c(=O)[nH]c2c1,nt,i,i,i,i,i
Cc1cc(C)c2cc(CN(Cc3ccc4c(c3)OCO4)Cc3nnnn3Cc3ccco3)c(=O)[nH]c2c1,i,40µM,i,i,i,i
FC(F)Oc1ccc(NC(=S)NNc2ccnc3cc(Cl)ccc23)cc1,?,i,i,-87.8,i,i
C=C1CC2(OC1=O)c1ccccc1CCc1ccccc12,22µM,nt,nt,-97,i,i
CCN(CC)CCCN1C(=O)C(=O)/C(=C(/O)c2ccc(OC)cc2)C1c1ccco1 (stereo not given),i,nt,nt,i,i,i
CC1=NN(c2ccccc2)C(=O)C1=Cc1ccccc1,i,nt,nt,i,i,i
COc1ccc2c(c1)O[C@H](c1ccc3c(c1)OCO3)[C@@H](OC(=O)Nc1ccc(C)c(Br)c1)C2=O,nt,nt,i,nt,nt,nt
CCN=C1S/C(=C\c2cn(CC)c3ccccc23)C(=O)N1CC,i,i,i,i,i,i
CSCC[C@H](NC(=O)[C@@H]1CCCN1C(=O)CNC(=O)[C@H](CCCCN)NC(=O)[C@H](Cc1cnc[nH]1)NC(=O)[C@H](CO)NC(=O)[C@H](CC(C)C)NC(=O)[C@H](CCCNC(=N)N)NC(=O)[C@@H]1CCCN1C(=O)[C@H](CCCNC(=N)N)NC(=O)[C@H](CCC(N)=O)NC(=O)[C@H](CCCNC(=N)N)NC(=O)[C@H](CCCNC(=N)N)NC(=O)[C@H](Cc1ccccc1)NC(=O)[C@@H](N)CCCCN)C(=O)N1CCC[C@H]1C(=O)N[C@@H](Cc1ccccc1)C(=O)O,nt,nt,i,nt,nt,nt
COc1ccc(C(=O)O/N=C(\N)c2ccccn2)c(OC)c1,i,i,i,-74.9,i,i
O=C(O)c1cccc(NC(=S)NC(NC(=O)c2cccc([N+](=O)[O-])c2)C(Cl)(Cl)Cl)c1 (stereo not given),i,i,i,i,i,i
C=C(C)COc1ccc(-c2[nH]ncc2Oc2ccccc2OCC)c(O)c1,i,i,i,i,?,i
Cn1cc(-c2cc3n(n2)CCC(=O)N3CCCC(=O)NCc2ccccc2)c2ccccc21,i,i,nt,i,nt,i
Cc1noc(C)c1COc1ccccc1C(=O)N1CCN(S(=O)(=O)c2ccc(C(C)C)cc2)CC1,?,nt,nt,-75,i,i
Cc1ccccc1NC(=O)c1nc(S(C)(=O)=O)ncc1Cl,?,?,i,-99,i,i
CCN(CC(=O)NC(C)(C)C)C(=O)CCl,?,50µM,i,?,i,i
CCS(=O)(=O)c1ncc(N(Cc2ccccc2)Cc2ccco2)c(C(=O)Nc2cccc(Cl)c2C)n1,i,i,nt,i,nt,i
C/C(=N/NC(=O)CNC(=O)C1COc2ccccc2O1)c1ccc2c(c1)OCCO2 (stereo not given),i,i,i,-73.2,i,i
COc1ccc(S(=O)(=O)N2CCOC2CNC(=O)C(=O)NCCc2c[nH]c3ccccc23)cc1C (stereo not given),?,i,i,i,i,i
COc1ccccc1NC(=O)c1cnc(SCC(=O)NCC2CCCO2)n(C)c1=O (stereo not given),25µM,i,nt,i,i,i
O=C1NC(=Nc2ccccc2)/C(=C/c2ccco2)S1,i,50µM,i,i,i,i
CCN1C(=O)C(=Cc2ccc(N3CCOCC3)o2)C(=O)N(CC)C1=S,i,i,i,i,i,i
SMILES,FMDV antiviral,Sm TGR inh,Giardia FBPA inh,HCMV antiviral,RE007 growth inh,Tb PYK inh
CSc1nc2ccccc2nc1N(C)S(=O)(=O)c1ccc(C)cc1,i,i,?,-66,i,i
COc1ccc(O[C@H]2C=C[C@@H](c3ccccc3)O[C@H]2CO/N=C(/C)CCC(=O)OC[C@@H]2O[C@H](C#Cc3ccccc3)C=C[C@@H]2Oc2ccc(C)cc2)cc1,nt,nt,i[12.9 µM],nt,nt,nt
CNC(=O)/C(=C\c1ccco1)NC(=O)c1ccco1,i,?,i,i,i,i
CC(=O)N1CCc2cc(C(=O)CN3CCCN(Cc4ccc(F)cc4)C3)ccc21,nt,44.7µM,i,nt,nt,nt
Cc1nn(-c2ccccc2)c(C)c1-c1nnc(-c2c(C)nn(-c3ccccc3)c2C)o1,32µM,i,i,i,i,i
CCn1c(/C(C#N)=C/c2ccccc2Cl)nc2ccccc21,i,i,nt,-73.1,nt,i
CCN(CC)CCNC(=O)c1ccc(NC(=O)c2cn(-c3ccccc3)nc2-c2cccs2)cc1,i,i,i,-98,i,i
COc1ccc(/C=N\NC(=O)c2cccc(F)c2)cc1COc1ccccc1,i,nt,nt,-86,i,i
Cc1ccc(C)c(Cn2c(=O)cc(C(F)(F)F)c3c(C)nn(C)c32)c1,i,i,nt,i,nt,i
CN(C(=O)CSc1nc2ccc(NC(=O)COc3ccc(Cl)cc3)cc2s1)c1ccccc1,?,i,nt,?,nt,i
Cc1onc(-c2c(F)cccc2Cl)c1C(=O)NCc1ccccc1,i,i,i,i,i,i
